Active and inactive are the calls of the source.
Assays:
[1] = test system: Human papillomavirus type 1a protein E7 (residues 44-93); assay: small molecules binding HPV E7 44-93 – biochemical, small-molecule microarray, residues 44-93, 635 nm fluorescence, primary screen (AID 1108); conditions: fluorescence 635 nm, higher = more signal;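 note: E7 fragment applied at 1 µg/mL in TBST for 1 h at 4 C; score combines spot fluorescence with its signal to noise ratio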
[2] = hepatitis C replication reporter changes, two-sided – Huh7 cells, luciferase reporter, HCV replication inhibitor project, primary screen (AID 1109); conditions: Huh7 HCV replicon luciferase reporter, 48 h; higher = more signal;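 note: huh7 hepatoma cells harbouring a luciferase neomycin HCV replicon reporter; luciferase luminescence as measure of HCV replicon replication; test concentration not given here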
[3] = target: Left-right determination factor 2 (Homo sapiens) (UniProt O00292); assay: small molecules binding LEFTY2 protein – biochemical, small-molecule microarray, 635 nm fluorescence scan, primary screen (AID 1110); conditions: higher = more signal
Chain of Left-right determination factor 2 (Homo sapiens) (O00292 whole entry, looked up): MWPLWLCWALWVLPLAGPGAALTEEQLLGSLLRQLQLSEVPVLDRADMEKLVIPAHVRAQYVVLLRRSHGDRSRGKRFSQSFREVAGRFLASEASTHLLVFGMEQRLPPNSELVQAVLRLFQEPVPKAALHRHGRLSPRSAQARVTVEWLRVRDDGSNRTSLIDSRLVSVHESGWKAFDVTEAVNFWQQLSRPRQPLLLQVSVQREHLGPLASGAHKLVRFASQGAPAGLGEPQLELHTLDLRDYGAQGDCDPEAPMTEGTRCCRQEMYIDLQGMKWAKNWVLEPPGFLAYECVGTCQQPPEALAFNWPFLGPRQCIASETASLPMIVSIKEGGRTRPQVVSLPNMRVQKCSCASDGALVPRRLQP

[4] = target: Calmodulin-1 (Homo sapiens) (UniProt P0DP23); assay: small molecules binding calmodulin-1 with EGTA – biochemical, small-molecule microarray, Cy5-labelled CALM1, profiling panel (AID 1111); conditions: Cy5-CALM1 binding fluorescence, higher = more signal;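 note: labelled calmodulin applied in Tris saline Tween buffer holding calcium plus EGTA and DTT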
[5] = target: Calmodulin-1 (Homo sapiens) (UniProt P0DP23); assay: small molecules binding Ca-loaded calmodulin-1 – biochemical, small-molecule microarray, Cy5-labelled CALM1, plus calcium, artefact control for SMM control-protein annotation, profiling panel (AID 1112); conditions: Cy5-CALM1 binding fluorescence, higher = more signal;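 note: score merges spot fluorescence with signal to noise from triplicate slides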
[6] = probe aWnt5a binding to arrayed compounds – biochemical, biotinylated probe, 635/667 nm fluorescence, primary screen (AID 1113); conditions: small-molecule microarray, higher = more signal;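 note: score merges 667 nm fluorescence intensity with signal-to-noise per printed feature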
[7] = probe aShh binding to arrayed compounds – biochemical, biotinylated probe, 635/667 nm fluorescence, primary screen (AID 1114); conditions: small-molecule microarray, higher = more signal;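 note: probe is biotin-labelled aShh protein from a stem cell growth factor screen; measures binding of labelled protein to compounds printed on the slide; score merges feature fluorescence at 667 nm with signal-to-noise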
[8] = probe aNog binding to arrayed compounds – biochemical, biotinylated probe, 635/667 nm fluorescence, primary screen (AID 1115); conditions: small-molecule microarray, higher = more signal;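 note: probe is biotinylated aNog protein used at 0.15 µg/mL for 1 h at 4 C; z-score combines 667 nm fluorescence of each spot with its signal to noise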
[9] = target: Torsin-1A-interacting protein 1 (Homo sapiens) (UniProt Q5JTV8); assay: compound microarray binding of lysate hLAP1 – cell lysate, small-molecule microarray, COS7 lysate, 635/667 nm fluorescence, primary screen (AID 1116); conditions: 635 nm fluorescence, higher = more signal
Chain of Torsin-1A-interacting protein 1 (Homo sapiens) (Q5JTV8 whole entry, looked up): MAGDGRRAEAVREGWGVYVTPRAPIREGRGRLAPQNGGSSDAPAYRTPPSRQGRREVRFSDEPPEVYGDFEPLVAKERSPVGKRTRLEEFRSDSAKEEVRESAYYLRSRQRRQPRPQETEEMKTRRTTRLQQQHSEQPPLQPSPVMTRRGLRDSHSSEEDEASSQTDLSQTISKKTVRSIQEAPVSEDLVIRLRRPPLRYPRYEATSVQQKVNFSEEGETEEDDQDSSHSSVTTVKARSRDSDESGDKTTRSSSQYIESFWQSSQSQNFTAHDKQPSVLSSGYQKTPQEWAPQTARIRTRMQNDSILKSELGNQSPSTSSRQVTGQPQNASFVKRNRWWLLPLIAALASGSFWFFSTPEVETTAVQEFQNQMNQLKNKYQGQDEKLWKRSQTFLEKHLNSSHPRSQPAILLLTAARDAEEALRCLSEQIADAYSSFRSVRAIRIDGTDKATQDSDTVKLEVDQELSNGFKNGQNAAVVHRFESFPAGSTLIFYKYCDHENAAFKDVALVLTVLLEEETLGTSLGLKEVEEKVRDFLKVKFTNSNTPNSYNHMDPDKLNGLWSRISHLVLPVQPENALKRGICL

[10] = target: Alpha-bungarotoxin (Bungarus multicinctus) (UniProt P60615); assay: compounds binding labelled alpha-BTX control protein – biochemical, small-molecule microarray, Alexa647 label, 635/667 nm fluorescence, artefact control for SMM control protein annotation, profiling panel (AID 1117); conditions: alpha-BTX-A647 binding fluorescence, higher = more signal
Chain of Alpha-bungarotoxin (Bungarus multicinctus) (P60615 whole entry, looked up): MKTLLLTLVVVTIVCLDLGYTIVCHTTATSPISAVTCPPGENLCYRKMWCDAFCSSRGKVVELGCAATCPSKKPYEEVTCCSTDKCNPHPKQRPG

[11] = target: Albumin (Bos taurus) (UniProt P02769); assay: compounds binding labelled BSA control protein – biochemical, small-molecule microarray, Alexa647 label, 635/667 nm fluorescence, artefact control for SMM control protein annotation, profiling panel (AID 1118); conditions: BSA-A647 binding, fluorescence 635 nm, higher = more signal;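 note: score merges 667 nm emission intensity and signal-to-noise per printed compound spot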
Chain of Albumin (Bos taurus) (P02769 whole entry, looked up): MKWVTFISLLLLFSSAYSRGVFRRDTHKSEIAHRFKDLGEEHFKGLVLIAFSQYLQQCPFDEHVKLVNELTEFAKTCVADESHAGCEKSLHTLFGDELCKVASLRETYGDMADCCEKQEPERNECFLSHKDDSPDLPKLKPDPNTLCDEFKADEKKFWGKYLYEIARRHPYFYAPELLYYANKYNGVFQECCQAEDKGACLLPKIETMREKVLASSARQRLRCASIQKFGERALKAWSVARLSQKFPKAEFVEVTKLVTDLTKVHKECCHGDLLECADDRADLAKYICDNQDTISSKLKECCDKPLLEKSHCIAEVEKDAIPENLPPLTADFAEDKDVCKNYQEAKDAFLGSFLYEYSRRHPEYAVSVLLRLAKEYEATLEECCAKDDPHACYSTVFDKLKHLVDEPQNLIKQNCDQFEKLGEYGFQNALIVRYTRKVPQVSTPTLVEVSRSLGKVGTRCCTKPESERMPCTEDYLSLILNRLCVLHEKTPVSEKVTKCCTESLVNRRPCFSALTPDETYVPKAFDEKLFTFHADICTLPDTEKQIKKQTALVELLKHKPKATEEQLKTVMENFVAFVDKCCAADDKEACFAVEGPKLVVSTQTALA

[12] = probe aXIP binding to arrayed compounds – biochemical, NeuroSMM set, 635/667 nm fluorescence, primary screen (AID 1119); conditions: small-molecule microarray, higher = more signal, called active from +8 up or from −8 down;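 note: probe is the protein aXip251-270 applied at 1 µg/mL to compound-printed slides; binding of probe to printed compounds measured as 667 nm fluorescence plus signal to noise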
[13] = probe aNOTCH3 binding on compound microarray – biochemical, small-molecule microarray, 635/667 nm fluorescence, primary screen (AID 1120); conditions: higher = more signal;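 note: probe is a biotin-tagged antibody raised against NOTCH3 rather than NOTCH3 protein; score merges spot fluorescence near 667 nm with spot signal to noise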
[14] = probe aNOTCH2 binding on compound microarray – biochemical, small-molecule microarray, 635/667 nm fluorescence, primary screen (AID 1121); conditions: higher = more signal;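 note: score merges feature fluorescence read at 667 nm with its signal to noise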
[15] = target: Carbonic anhydrase 2 (Homo sapiens) (UniProt P00918); assay: compounds binding carbonic anhydrase 2 – biochemical, small-molecule microarray, Alexa647-labelled CAII, profiling panel (AID 1122); conditions: CAII-A647 binding fluorescence, higher = more signal
[16] = COS7 lysate on small-molecule microarray, probe aHis, 635 nm (AID 1123); conditions: COS7 cell lysate, fluorescence, higher = more signal;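 note: z-score combines 667nm fluorescence intensity with signal-to-noise per printed compound spot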
[17] = probe aLAP1 signal on lysate-treated microarray – cell lysate, small-molecule microarray, COS7 lysate, primary screen (AID 1124); conditions: probe aLAP1, fluorescence, higher = more signal;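 note: lysate comes from COS7 cells expressing LAP1 and is applied at 0.3 µg/mL; score merges spot fluorescence near 667 nm with signal-to-noise over triplicate slides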
[18] = test system: Sam68 (KHDRBS1); assay: compounds binding KHDRBS1 protein – biochemical, small-molecule microarray, 635 nm fluorescence, primary screen (AID 1125); conditions: higher = more signal;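 note: score merges 667 nm channel intensity with signal to noise over triplicate slides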
[19] = test system: Chordin-like protein 2 (CHRDL2); assay: compounds binding chordin-like 2 – biochemical, small-molecule microarray, 635 nm fluorescence, primary screen (AID 1126); conditions: fluorescence 635 nm, higher = more signal;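 note: printed compound slides probed with Chrdl2 protein at 4 µg/mL for 1 h at 4 C; score merges 667 nm emission intensity with signal to noise over three replicate slides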
[20] = target: Concanavalin-A (Canavalia ensiformis) (UniProt P02866); assay: compounds binding concanavalin A lectin – biochemical, small-molecule microarray, Alexa647 label, 635 nm, artefact control for SMM control protein annotation, primary screen (AID 1127); conditions: ConA-A647 binding fluorescence, higher = more signal;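 note: z combines 667 nm emission intensity with signal-to-noise across three replicate slides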
Chain of Concanavalin-A (Canavalia ensiformis) (P02866 whole entry, looked up): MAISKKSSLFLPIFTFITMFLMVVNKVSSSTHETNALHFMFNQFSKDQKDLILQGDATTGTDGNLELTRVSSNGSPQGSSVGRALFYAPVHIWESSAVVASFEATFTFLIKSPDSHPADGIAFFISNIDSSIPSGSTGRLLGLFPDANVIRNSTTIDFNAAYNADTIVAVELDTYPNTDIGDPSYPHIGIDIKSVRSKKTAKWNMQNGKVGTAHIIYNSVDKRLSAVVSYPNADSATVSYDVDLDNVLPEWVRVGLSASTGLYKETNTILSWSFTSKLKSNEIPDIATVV

| Compound | composite z-score [1] | z-score [2] | composite z-score [3] | composite z-score [4] | composite z-score [5] | composite z-score [6] | composite z-score [7] | composite z-score [8] | composite z-score [9] | composite z-score [10] | composite z-score [11] | composite Z-score [12] | composite z-score [13] | composite z-score [14] | composite z-score [15] | composite z-score [16] | composite z-score [17] | composite z-score [18] | composite z-score [19] | composite z-score [20] |
| --- | --- | --- | --- | --- | --- | --- | --- | --- | --- | --- | --- | --- | --- | --- | --- | --- | --- | --- | --- | --- |
| C[C@]12CCC3c4ccc(OCC5CO5)cc4CCC3C1CC[C@@H]2O (stereo not given in full) | 0.629 | -2.71 | 0.242 | 0.964 | 0.285 | -0.0346 | 0.0062 | 0.316 | 0.542 | 1.59 | 0.754 | 0.257 (inactive) | -0.0932 | 0.0365 | 0.646 | 0.528 | 0.414 | 0.759 | 0.118 | 0.961 |
| CC(CCN1CCCCc2nc(C)c(C)cc21)=NO[C@@H](C)c1cc(-c2c(C)cc(C)cc2C)no1 | -0.384 | -1.56 | -0.747 | -0.901 | -0.891 | -0.152 | -0.221 | -0.298 | 0.0623 | -0.664 | 0.335 | -0.0861 (inactive) | -0.231 | -0.0904 | -0.079 | -0.257 | 0.197 | -1.33 | -0.734 | -1.84 |
| COc1cccc([C@H]2Oc3ccc(OC)cc3C(=NO[C@@H](C)c3cc(-c4c(C)cc(C)cc4C)no3)[C@@H]2O)c1 | -0.355 | -1.71 | -2.35 | -0.831 | 0.668 | -0.172 | -0.195 | 0.0983 | -0.589 | -0.628 | -1.31 | -0.238 (inactive) | -0.305 | -0.155 | 0.108 | -0.552 | 0.843 | -0.156 | -0.861 | -1.57 |
| C[C@H]1CC[C@@H](C(=O)O)N[C@@H]1c1ccc(C#Cc2ccccc2)cc1 | 0.942 | -4.69 | 0.753 | 0.119 | -0.332 | -0.0203 | -0.154 | -0.256 | 0.666 | 0.966 | 0.213 | 0.142 (inactive) | 0.0876 | -0.0907 | 0.863 | 0.803 | 0.707 | 1.22 | 1.34 | 1.1 |
| COC(=O)[C@@H]1CC[C@H](C)[C@@H](c2ccc(Br)cc2)N1C[C@@H](O)CN=[N+]=[N-] | 0.29 | -0.779 | 0.445 | -0.178 | -0.437 | -0.0403 | 0.0494 | -0.0103 | 0.289 | -0.291 | -0.236 | -0.509 (inactive) | 0.0016 | -0.18 | -0.0121 | 0.23 | 0.546 | 0.56 | 0.401 | -0.0032 |
| CCCNC(=O)OC[C@H]1O[C@H](CCON=C2C[C@@H](O)[C@@H](O)[C@@H]3[C@@H]4C(=O)N(CC)C(=O)[C@@H]4CC[C@@H]23)C=C[C@@H]1Oc1ccc(OC)cc1 | 0.938 | -1.33 | 0.928 | 0.0716 | -0.795 | -0.141 | 0.531 | 0.084 | -0.0137 | 0.512 | 0.148 | -0.477 (inactive) | 0.217 | -0.136 | 0.575 | 0.572 | 0.73 | 1.32 | 0.929 | 0.728 |
| COC(=O)CC=C[C@@H](C)[C@@H](C=NOC[C@@H](C)[C@H](OCc1ccccc1)C(C)C)NS(=O)(=O)c1ccc(C)cc1 | -0.482 | -1.44 | 0.21 | -1.51 | -1.26 | -0.148 | -0.0977 | -0.541 | 0.161 | -1.25 | -1.05 | 0.216 (inactive) | -0.161 | -0.216 | -0.351 | -0.342 | 0.102 | -0.135 | 0.271 | -0.596 |
| O=C1C[C@@H](O)[C@@H](O)[C@@H]2[C@@H]3C(=O)N(c4ccc(F)cc4F)C(=O)[C@@H]3CC[C@H]12 | 0.473 | -0.313 | 0.681 | -0.134 | -0.519 | -0.0718 | -0.18 | -0.213 | 0.82 | 0.0317 | 0.422 | -0.0025 (inactive) | 0.0257 | -0.102 | 0.104 | 0.517 | 0.0172 | 0.495 | 0.571 | 0.44 |
| O=C1C2=CC[C@H]3C(=O)N(C[C@@H]4CCCO4)C(=O)[C@H]3[C@H]2[C@H](O)[C@@H]2O[C@H]12 | 0.0207 | -4.56 | 0.153 | -0.248 | -1.13 | -0.219 | 0.0121 | -0.158 | 0.518 | 0.395 | 0.335 | -0.275 (inactive) | -0.183 | -0.0928 | -0.145 | -0.534 | -0.246 | 0.244 | 0.362 | 0.397 |
| O=C1[C@H]2[C@H]3[C@H](O)[C@H](O)CC(=NOC[C@@H](O)COCc4ccco4)[C@@H]3CC[C@H]2C(=O)N1Cc1ccccc1 | 1.48 | -0.114 | 1.19 | -0.754 | -1.55 | -0.152 | -0.0866 | -0.529 | 0.77 | 0.238 | -0.123 | -0.0662 (inactive) | 0.121 | -0.102 | 0.552 | 0.654 | 0.173 | 1.3 | 1.4 | -0.193 |
| CO[C@@H](C1CCCCC1)[C@@H](C)[C@H](OCc1cccc(Br)c1)[C@@H](C)CO | -0.18 | -1.88 | 0.481 | -0.434 | 0.318 | -0.139 | -0.0709 | 0.0649 | 0.0682 | -0.378 | -0.0658 | -0.188 (inactive) | -0.207 | -0.209 | -0.17 | -0.111 | -0.0972 | -0.0221 | 0.908 | -0.153 |
| COC(=O)[C@@H]1CC[C@H](C)[C@@H](c2ccc(C)cc2)N1C(=O)c1ccc(C=NOC[C@H]2O[C@H](c3ccccc3)C=C[C@@H]2Oc2ccc(OC)cc2)cc1 | 0.404 | -0.739 | 0.35 | -0.156 | -0.551 | 0.0104 | -0.234 | 0.0498 | 1.18 | 0.304 | 0.312 | -0.496 (inactive) | 0.0257 | -0.161 | -0.145 | -0.336 | -0.192 | 0.233 | 0.692 | 0.45 |
| O=C1C2=CC[C@H]3C(=O)N(Cc4ccccc4)C(=O)[C@H]3[C@H]2[C@H](O)[C@@H]2O[C@H]12 | -0.695 | -5.09 | 0.101 | -0.476 | -0.65 | -0.129 | -0.0553 | -0.158 | 0.237 | 0.0012 | -0.356 | 0.0144 (inactive) | -0.199 | -0.167 | 0.0372 | -0.458 | -0.11 | 0.085 | 0.343 | -0.707 |
| O=C1CCCC=C1C(O)c1ccc([N+](=O)[O-])cc1 (stereo not given) | -0.607 | -0.67 | 0.387 | -0.79 | -0.499 | -0.101 | -0.288 | -0.489 | 0.315 | -0.237 | 0.265 | -0.163 (inactive) | 0.0494 | -0.148 | -0.187 | -0.251 | 0.0252 | -0.311 | 0.0616 | -0.343 |

Reference: PubChem BioAssay
